# Assay results from paper PMC6919601, “Identification of Plasmodium dipeptidyl aminopeptidase allosteric inhibitors by high throughput screening” (PLoS ONE, 2019).
# The whole screen tested about 110,000 compounds, of which about 230 (0.21%) showed an effect of 50% or more. The sample as a whole holds a higher share of strong results than the screen did.
# Biological target: DPAP1 (Plasmodium falciparum, UniProt Q8IIJ9)
# Test: primary screen, percent inhibition; read by cleavage of a fluorogenic dipeptide substrate; higher = more effect of the substance
# Design: species or system P. falciparum D10 trophozoite lysates; single well
# Procedure: HTS was performed in black 384-well plates. The first and last two columns of each plate contained our negative (DMSO) and positive (10 μM JCP410) controls, and the 20 central columns the test compounds at 10 μM. Compounds were first diluted 50-fold into assay buffer (50 mM sodium acetate, 5 mM MgCl2, 10 mM β-mercaptoethanol, and 0.1% CHAPS, pH 5.5) from a 10 mM DMSO stock plates. One microliter of this 200 μM intermediate stock plate was dispensed into the assay plate. […] After 30 min, the reaction was quenched with 20 μL of 0.5 M acetic acid, and the fluorescent intensity measured at 523 nm (λex = 492 nm) using an Analyst HT multimode plate reader (Molecular Devices).
# 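Further: 30 min substrate incubation versus DMSO and 10 µM JCP410 controls.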
# Sequence of DPAP1 (Q8IIJ9 whole entry, looked up): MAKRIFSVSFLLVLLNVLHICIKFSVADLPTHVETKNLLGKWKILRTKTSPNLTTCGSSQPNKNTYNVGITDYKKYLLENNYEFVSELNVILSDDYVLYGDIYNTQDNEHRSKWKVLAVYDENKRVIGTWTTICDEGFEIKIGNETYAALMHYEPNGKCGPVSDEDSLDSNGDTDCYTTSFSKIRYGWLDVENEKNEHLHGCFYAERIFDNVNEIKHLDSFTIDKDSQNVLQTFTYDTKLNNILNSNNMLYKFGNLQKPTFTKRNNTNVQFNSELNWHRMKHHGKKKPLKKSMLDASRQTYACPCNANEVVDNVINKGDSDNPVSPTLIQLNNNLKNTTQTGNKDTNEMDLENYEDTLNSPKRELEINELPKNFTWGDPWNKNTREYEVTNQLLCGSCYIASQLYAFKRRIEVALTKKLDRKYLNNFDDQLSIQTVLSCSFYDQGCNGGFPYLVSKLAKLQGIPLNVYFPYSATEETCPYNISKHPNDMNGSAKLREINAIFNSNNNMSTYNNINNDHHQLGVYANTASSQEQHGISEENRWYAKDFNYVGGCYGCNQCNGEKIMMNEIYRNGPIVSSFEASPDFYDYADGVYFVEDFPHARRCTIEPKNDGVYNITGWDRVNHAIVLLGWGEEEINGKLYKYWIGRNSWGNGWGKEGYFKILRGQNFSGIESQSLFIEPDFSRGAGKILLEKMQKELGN
row,Structure (SMILES),% Inhibition @ 10 uM
1,N#Cc1cnn(-c2cc(Oc3ccccc3)nc(-c3ccccc3)n2)c1N,-0.941%
2,Cc1ccc(NC(=O)COc2ccc(C)cc2C)cc1,-8.06%
3,CCC1CCc2nc(S)c(C#N)c(C(F)(F)F)c2C1 (stereo not shown),88.2%
4,CCOc1cc(-c2cc(-c3ccc(N)cc3)nc(N)c2C#N)ccc1O,3.26%
5,Cn1c(=O)c2nc(-c3ccccc3)c(-c3ccccc3)nc2n(C)c1=O,4.03%
6,CCOC(=O)c1c(NC(=O)C23CC4CC(CC(C4)C2)C3)sc2c1CCCC2,-1.36%
7,CC(=O)Nc1sc2c(c1C(N)=O)CCCCCC2,2.65%
8,CCOc1ccc(/C=C(\NC(=O)c2ccc(C)cc2)C(=O)Nc2cccc(O)c2)cc1,4.67%
9,CCn1c(C)cc(/C=C2\NC(=O)N(CC(=O)Nc3ccc(F)cc3)C2=O)c1C,0.528%
10,COc1ccc(-c2cc(C(F)(F)F)nc(SCC(=O)N3CCOCC3)n2)cc1,-8.55%
11,COc1cccc(CN2CCN(Cc3ccc(OC)c(OC)c3OC)CC2)c1,-6.74%
12,CCCNS(=O)(=O)c1cc(-c2cc(C)no2)ccc1OC,-8.89%
13,COc1ccc(C(=O)/C=C/c2ccco2)cc1,60.2%
14,Cc1ccc(C2=CC(c3cccs3)n3ncnc3N2)cc1C (stereo not shown),1.86%
15,O=C(CCCC(=O)c1ccccc1)NC(c1ccccc1)c1ccccc1,-1.46%
16,CCOC(=O)c1c(C)nc(S)c(C#N)c1-c1ccc(OC)cc1,52.9%
17,O=C(Nc1ccc(F)c(Cl)c1)c1cc2nc(C(F)F)cc(C(F)F)n2n1,-8.02%
18,COc1cc(/C=C2\N=C(c3cc(OC)c(OC)c(OC)c3)OC2=O)cc(OC)c1OC,0.607%
19,O=C(CCN1C(=O)c2ccccc2C1=O)NCC1CCCO1 (stereo not shown),-0.349%
20,COc1ccc(C2CC(=O)N3CN(CCCc4ccccc4)CSC3=C2C#N)cc1OC (stereo not shown),30.5%
21,CC(=O)c1ccc(NC(=O)C(C)Oc2ccccc2C)cc1 (stereo not shown),-5.92%
22,Cc1cc2ccccc2n1-c1ccc(C(=O)N2CCCCCC2)s1,3.12%
23,CCS(=O)(=O)N1CCC(C(=O)NCc2ccc(F)cc2Cl)CC1,-6.75%
24,Cc1csc(NC(=O)C(CCS(C)(=O)=O)N2Cc3ccccc3C2=O)n1 (stereo not shown),0.0322%
25,CC1(C)CC2=NC3=C(C(=O)CC(C)(C)C3)C(c3cc(Cl)c(O)c(Cl)c3)C2=C(O)C1 (stereo not shown),13.2%
26,NC(=O)c1c(NC(=O)C2CCC2)sc2c1CCCCC2,7.35%

row,Structure (SMILES),% Inhibition @ 10 uM
1,CCc1ccc(C2CC(=O)N3CN(C4CCCCC4)CSC3=C2C#N)cc1 (stereo not shown),64.5%
2,CCc1nc(N)c(C#N)c(-c2ccc(Br)s2)c1C,-3.13%
3,COc1ccccc1CNC(=O)c1cccc(Br)c1,-4.15%
4,CCc1nnc(NC(=O)CSc2nc(N)nc(SC)c2C#N)s1,-1.68%
5,COC(=O)c1sccc1-n1c(S)c(C#N)c(N)c(C#N)c1=N,-2.21%
6,OC(COc1cccc2ccccc12)CN1CCN(CC(O)COc2cccc3ccccc23)CC1 (stereo not shown),51.4%
7,O=C1NC(=O)c2c1cc1c3c2C2C=CCC2CN3CC2CC=CC12 (stereo not shown),64.9%
8,COc1ccc2nc3sc(C(=O)N4CCN(C)CC4)cc3cc2c1,-5.06%
9,O=c1[nH]c2sc3c(c2c(=O)n1-c1ccc(Cl)c(Cl)c1)CCC3,-2.48%
10,CN1CSC2=C(C#N)C(c3ccccc3)CC(=O)N2C1 (stereo not shown),32.9%
11,O=C1C(Sc2ccccc2)=C(O)c2cccc3cccc1c23,68.7%
12,Cc1ccccc1C1CC(=O)N2CN(C3CCCCC3)CSC2=C1C#N (stereo not shown),24%
13,CC(C)Oc1ccc(C(=O)CCNC(C(=O)O)C(C)C)cc1 (stereo not shown),59.7%
14,COc1ccc(OC)c(NC(=O)c2ccc(OC(C)C)cc2)c1,-1.88%
15,CC1(C)Cc2c(sc3[nH]c(=S)[nH]c(=S)c23)CO1,15%
16,CCOc1ccc(CC(=O)Nc2sc3c(c2C(N)=O)CCCC3)cc1OCC,-13.5%
17,CCCNC(=O)Cn1nc(C)n2c(cc3cc(OC)ccc32)c1=O,4.84%
18,CN1CCN(C(=O)c2ccc(Cn3c(SCc4ccccc4F)nc4ccncc43)cc2)CC1,-1.92%
19,CCOC(=O)c1sc(N2C(=O)c3oc4ccccc4c(=O)c3C2c2ccc(O)c(OC)c2)nc1C (stereo not shown),2.16%
20,CCc1ccc(NC(=O)C2CCN(S(=O)(=O)c3cc(Cl)ccc3Cl)CC2)cc1,-4.06%
21,NC(=O)c1c(NC(=O)C23CC4CC(CC(C4)C2)C3)sc2c1CCCCC2,52.3%
22,Cc1nsc2ccc3sccc3c12,1.72%
23,Cc1ccc(CNc2nc3ccccc3c3nc(-c4ccncc4)nn23)cc1,0.981%
24,CCSc1nc(-c2cccs2)cc(C(F)(F)F)c1C#N,82.6%
25,O=c1c2c3c(sc2[nH]c(=S)n1-c1ccc(Cl)cc1)CCC3,62.5%
26,Cc1ccc2oc(=O)c3cc(C(=O)Nc4cc(C)on4)sc3c2c1,-0.646%

row,Structure (SMILES),% Inhibition @ 10 uM
1,Cc1nc2scc(C)n2c(=O)c1S(=O)(=O)NC1CCCCCCC1,72.2%
2,CCc1c(O)n(-c2ccccc2)c(=S)[nH]c1=O,0.526%
3,CCOC(=O)N1CCN(C(=O)Cc2c(C(=O)O)n(C)c3ccccc23)CC1,2.84%
4,O=C(c1cnn2c(C(F)F)cc(-c3ccccc3)nc12)N1CCN(c2ccccn2)CC1,5.65%
5,Cc1cc(C)c2c(n1)SCC(=O)N2CC(=O)NCc1cccc(Cl)c1,-6.01%
6,Cc1ccc(-c2cc(C(F)F)n3ncc(C(=O)n4c(C)nc5ccccc54)c3n2)cc1,50%
7,CCOc1cc(C2c3c(oc4ccccc4c3=O)C(=O)N2c2nc(C)c(C(=O)OC)s2)ccc1O (stereo not shown),69.6%
8,O=C(c1cccs1)c1conc1C(=O)c1ccc(Br)cc1,93.8%
9,O=C(c1cccnc1)c1conc1C(=O)c1ccc(Br)cc1,91.9%
10,COc1ccccc1-c1nn2c(C3COc4ccccc4O3)nnc2s1 (stereo not shown),7.5%
11,CCn1c(C(=O)NCc2ccccn2)cc2oc3ccccc3c21,-3.96%
12,O=S(=O)(c1ccccc1)N1CCN(c2ccccc2)CC1,5.09%
13,O=C(CSc1ccc(-c2cccs2)nn1)N1CCOCC1,5.85%
14,N#Cc1cc2c(N)c(C(=O)c3ccc(Br)cc3)sc2nc1N,2.7%
15,COc1ccc(CN(Cc2ccccc2)S(=O)(=O)c2ccc(-n3cnnn3)c(C)c2)cc1,2.08%
16,Cc1ccc(-n2nc(C)c3c(C)c(CCC(=O)NCC4CCCO4)c(C)nc32)cc1 (stereo not shown),0.953%
17,CCOc1ccccc1C(=O)Nc1ccc(C(C)=O)cc1,-7.23%
18,COCCNC(=O)CSc1[nH]c(-c2cccc(OC)c2)nc1-c1ccccc1,0.163%
19,CC1=C(C(=O)Nc2ccc(Br)cc2)C(c2ccc(Cl)cc2)NC(=O)N1 (stereo not shown),1.35%
20,O=C(N/C(=C\c1ccco1)C(=O)N1CCN(C/C=C/c2ccccc2)CC1)c1ccccc1,2.09%
21,Cc1cccc(Oc2nc3c(C)cccn3c(=O)c2/C=C(\C#N)C(=O)NCC2CCCO2)c1 (stereo not shown),-9.06%
22,Cn1cc(CCC(=O)NCc2ccccn2)c2ccccc21,3.28%
23,CCn1cc(C(=O)Nc2ccccc2C(C)C)cn1,6.1%
24,N#CC1=C2SCC(O)(c3ccccc3)N2C(=O)CC1c1cccs1 (stereo not shown),-4.74%
25,O=C(Nc1nccs1)c1ccc(COc2ccccc2Cl)o1,-5.98%
26,CC(C)c1ccc(/C=C2/NC(=O)NC2=O)cc1,-1.25%

row,Structure (SMILES),% Inhibition @ 10 uM
1,CSc1nc(C)cc(C(F)(F)F)c1C#N,4.97%
2,Cc1ccc2c(c1)-c1onc(C(=O)NCCCOC(C)C)c1CO2,1.97%
3,Cc1cc(C)c(C#N)c(SCc2ccccn2)n1,66.4%
4,Cc1ccc2c(c1)c1c3n2CCN(Cc2ccccc2)C3CCC1 (stereo not shown),1.26%
5,COc1ccc2nc(Cl)c(C3CC(c4ccc(Cl)cc4)=NN3C(C)=O)cc2c1 (stereo not shown),4.18%
6,O=c1oc2c(cc(NS(=O)(=O)c3ccc(F)cc3)c3ccccc32)s1,-2.54%
7,CCOC(=O)c1c(C)nc(C)c(C(=O)OCC)c1-c1ccccc1,1.57%
8,CCN(CC)C(=O)Cn1cc(S(=O)(=O)Cc2cc(C)ccc2C)c2ccccc21,0.292%
9,CCn1nc(C)c(C(=O)Nc2ccn(Cc3ccccc3)n2)c1C,3.21%
10,CCCCCCc1c(O)nc(S)nc1O,22.8%
11,CCOc1cc(C2c3c(-c4ccccc4O)n[nH]c3C(=O)N2Cc2ccco2)ccc1O (stereo not shown),52.6%
12,COc1cc(C(=O)NCc2cn3cccc(C)c3n2)cc(OC)c1OC,3.3%
13,Cc1cc(N(C)C)c(=O)n(-c2ccccc2)n1,5.74%
14,COC(=O)c1sc2nc(-c3ccccc3)cc(-c3ccc(OC)cc3)c2c1N,2.79%
15,CCn1cc(CNC(=O)c2cc(-c3ccccc3OC)nc3ccccc23)cn1,-10.2%
16,C1CCN(CCCNC2C3CC4CC(C3)CC2C4)C1 (stereo not shown),-0.192%
17,CN(C)c1ccc(-c2c(C#N)c(S)nc3c2C(=O)CC(C)(C)C3)cc1,-2.81%
18,CC(C)n1c(-c2ccc(C(=O)N3CCN(C)CC3)cc2)nc2ccccc21,83.9%
19,COc1cc(/C=C2/NC(=O)N(Cc3ccccc3F)C2=O)cc(Cl)c1O,-1.28%
20,COc1cc(-c2cc(NC(=O)c3noc4c3COc3ccccc3-4)on2)cc(OC)c1OC,4.86%
21,Cc1ccccc1N1C(=O)/C(=C\c2c(C)[nH]c3ccccc23)C(=O)NC1=S,4.15%
22,Cc1ccc2nc3c(cc(C(=O)NCC4CCCO4)c(=N)n3CCc3ccccc3)c(=O)n2c1 (stereo not shown),0.279%
23,CCOc1ccc(C2C(C#N)=C(N)SC(N)=C2C#N)cc1OC,57.7%
24,O=C(CCc1nnc2n(CCc3ccccc3)c(=O)c3ccccc3n12)N1CCOCC1,0.981%
25,COc1ccccc1CNC(=O)Cn1nc(C)n2c(cc3c(OC)cccc32)c1=O,-3.47%
